In PubChem BioAssay AID1259313 (Sanford-Burnham Center for Chemical Genomics, 2017):
Out of some 340,000 compounds screened, about 8,500 (2.5%) were called active.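 Rule for the calls: active = melting temperature shift of at least 10% of the positive control shift, at one fixed dose; inactive = the rest.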 Shown is part of a subset that was picked to be rich in actives.

system: Glutamate receptor ionotropic, NMDA 3A (GRIN3A) ligand-binding domain; experiment: NR3A LBD thermal stabilization by compounds – biophysical, differential scanning fluorimetry, uHTS, primary screen (AID 1259313); conditions: at 25 µM, stronger effect = higher value, 0% = protein alone, 100% = glycine-bound protein

Row | SMILES | Tm shift relative to glycine control
1 | COc1ccc(-c2ccc(Nc3ccc(S(=O)(=O)N4CCCC4)cc3)nn2)cc1OC | 18.4% (active)
2 | Cc1ccc(C)c(NC(=O)C2CCCN2C(=O)OC(C)(C)C)c1 (stereo not given) | 4.23% (inactive)
3 | COc1cccc(NC(=O)CN(C)C(=O)/C=C/c2cc(OC)ccc2OC)c1 | -3.12% (inactive)
4 | CCOn1c(=O)c(=O)n(O)c2ccccc21 | 6.16% (inactive)
5 | CC(C)N1CCC(N2CCN(Cc3cccnc3)CC2CCO)CC1 (stereo not given) | -1.29% (inactive)
6 | COc1cccc(CNC(=O)c2nnn(CC(=O)Nc3cc(C)ccc3C)c2N)c1 | 11.9% (active)
7 | CC(=O)c1ccc(NC(=O)CCNS(=O)(=O)c2cc(Br)cnc2N)cc1 | -12.8% (inactive)
8 | O=C(Cn1c(-c2ccc(Cl)cc2)noc1=O)N1CCN(c2ccccc2F)CC1 | -0.09% (inactive)
9 | Cc1ccc(NC(=O)c2cnc(SCC(=O)NCC3CCCO3)n(C)c2=O)cc1 (stereo not given) | -0.94% (inactive)
10 | COc1ccc(Nc2ccc3ccccc3c2)cc1 | 1.95% (inactive)
11 | C/C(=N\NC(=O)c1ccc(NS(=O)(=O)c2cccs2)cc1)c1ccc2ccccc2c1 | 5.52% (inactive)
12 | COc1ccc(C(=O)NCc2nnc(SCC(=O)NC3=NCCS3)n2C)cc1 | -1.86% (inactive)
13 | Cc1ccc(C(=O)Cn2cc([N+](=O)[O-])nc2C)cc1 | 2.36% (inactive)
14 | CCOC(=O)C1CCN(Cc2nnc(-c3cccc(Br)c3)o2)CC1 | 222% (active)
15 | O=C(/C=C(O)/C=C/c1ccc(O)cc1)/C=C/c1ccc(O)cc1 | 19% (active)
16 | COc1cc(S(=O)(=O)N2CCN(C(=O)C3CC3)CC2)ccc1NC(C)=O | 1.2% (inactive)
17 | COc1ccccc1C(=O)NC(CCSC)C(=O)N1CCN(C(C)=O)CC1 (stereo not given) | -1.22% (inactive)
18 | CN(CC#CCC(c1ccccc1)c1ccccc1)C(C)(C)C | -1.63% (inactive)
19 | COc1ccc(NS(=O)(=O)c2ccc3oc(SCC(N)=O)nc3c2)cc1 | -0.47% (inactive)
20 | CC1(C)Cc2c(sc(NC(=O)C(=O)N3CCOCC3)c2C#N)CO1 | 2.25% (inactive)
21 | C(=N\Nc1ccc2ccccc2n1)/c1ccc2c(c1)OCO2 | -7.73% (inactive)
22 | O=C(NN1C(=O)C2C3C=CC(O3)C2C1=O)c1ccccc1 (stereo not given) | -2.22% (inactive)
23 | O=C(Nc1ccc(Cl)cc1)/C(=C1\CCCN1)[N+](=O)[O-] | -1.33% (inactive)

Row | SMILES | Tm shift relative to glycine control
24 | O=C(CNS(=O)(=O)c1cccc(C(F)(F)F)c1)Nc1ccccc1F | -1.13% (inactive)
25 | O=S(=O)(Nc1ccccc1Cl)c1cccc2nsnc12 | -0.29% (inactive)
26 | O=C(Nc1ccnn1C1CCN(Cc2cccc(OCCO)c2)CC1)C1CCCC1 | 0.6% (inactive)
27 | COC(=O)c1ccc(NC(=O)Nc2ccc(C)cc2)cc1 | 14.4% (active)
28 | COCCn1nnnc1C(c1ccccc1Cl)N1CCN(c2ccccc2OC)CC1 (stereo not given) | 2.04% (inactive)
29 | CCOc1cccc2cc(C(=O)OCC(=O)Nc3c(C)cccc3CC)c(=O)oc12 | -0.27% (inactive)
30 | O=[N+]([O-])c1cccc(C=NN=Cc2ccccc2O)c1 | -1.4% (inactive)
31 | COc1ccc(OC)c(-c2csc(NC(=O)C3=NNC(=O)CC3)n2)c1 | -2.68% (inactive)
32 | Cc1nc(C)c(-c2nnc(-c3cccc(S(=O)(=O)N(C)C)c3)o2)cc1C(=O)NN | 4.67% (inactive)
33 | Cc1[nH]n(C)c(=O)c1N=Nc1ccc(S(C)(=O)=O)cc1 | 1.71% (inactive)
34 | CC(=O)Nc1ccc(S(=O)(=O)N2CCSCC2)cc1 | 0.09% (inactive)
35 | O=C(N/N=C/c1ccc([N+](=O)[O-])o1)c1cn(-c2ccccc2)nc1-c1ccc(F)cc1 | 57.3% (active)
36 | COc1ccc(/C=C(/CC(=O)Nc2ccc(C)cc2)c2nc3ccccc3s2)cc1 | -2.24% (inactive)
37 | O=C(/C=C\NCC(=O)c1ccccc1)c1ccccc1 | 12.7% (active)
38 | COCCNC(=O)Cn1cc2c(n1)CCCCC2 | -0.96% (inactive)
39 | CCOc1ccc(NC(=O)CCS(=O)(=O)c2ccc3c(c2)CCCN3C(=O)CC)cc1 | -2.2% (inactive)
40 | O=C(CNS(=O)(=O)c1ccc2ccccc2c1)Nc1ccc(F)c(F)c1F | 35% (active)
41 | COc1ccc(C(=O)Nc2sc(C)c(C)c2CN2CCOCC2)cc1 | -2.24% (inactive)
42 | Cc1nn(-c2ccccc2)c2c1C(c1ccc(F)cc1)C(C#N)=C(N)O2 (stereo not given) | -4.31% (inactive)
43 | Cc1cccc(C(=O)Nc2nnc(Cc3c[nH]c4ccccc34)s2)c1 | -7.42% (inactive)
44 | Cc1cccc(-n2c(C)cc(/C=N\NC(=O)c3cccs3)c2C)c1 | 11.5% (active)
45 | C=CCN1C(=O)C(O)(CC(=O)c2ccccn2)c2ccccc21 (stereo not given) | -0.48% (inactive)
46 | COc1ccc(CNC(=O)C[C@H]2C[C@H](C(=O)N3CCOCC3)[C@@]3(CCC4CCCC4)c4[nH]c5ccc(Cl)cc5c4CCN3C2=O)cc1OC | 10% (active)

Row | SMILES | Tm shift relative to glycine control
47 | O=C(Nc1ccc(-c2csc(Nc3cccc(C(F)(F)F)c3)n2)cc1)c1cccc(C(F)(F)F)c1 | 25.4% (active)
48 | CC1CN(C(=O)COC(=O)c2cccc(NS(=O)(=O)c3ccccc3)c2)CC(C)O1 (stereo not given) | 2.04% (inactive)
49 | O=C(COC(=O)c1cccc(Br)c1)Nc1cccc2c1C(=O)c1ccccc1C2=O | 14.9% (active)
50 | Cc1nn(-c2ccccc2)c(C)c1/C=C/C(=O)OC(C)C(N)=O (stereo not given) | -7.09% (inactive)
51 | COc1ccc(CCNC(=O)CN2C(=O)CCSc3ccccc32)c(OC)c1 | -7.1% (inactive)
52 | CCOC(=O)CCc1c(C)c2ccc(OCc3nn[nH]n3)c(C)c2oc1=O | -2.57% (inactive)
53 | CCOC(=O)NN1C(=O)c2ccccc2NC1c1ccccc1O (stereo not given) | 1.62% (inactive)
54 | COC(=O)c1ccccc1SC1CC(=O)N(c2cccc(C)c2)C1=O (stereo not given) | -2.37% (inactive)
55 | O=C(Cc1ccccc1)Nc1ccc(C(=O)Nc2ccccc2C(=O)O)cc1 | 0.78% (inactive)
56 | CCCCSc1nc2c(c(=O)n1CC)SC(C)C2 (stereo not given) | -2.48% (inactive)
57 | O=[N+]([O-])c1cc(Br)c(O)c(/C=N/Nc2nc3ccccc3s2)c1 | 24.4% (active)
58 | Cc1c(C(=O)Nc2ccccc2Cl)oc2ccc(S(=O)(=O)N3CCC4(CC3)OCCO4)cc12 | -0.83% (inactive)
59 | COc1ccc(/C=N/Nc2nc(-c3ccc(C)cc3)c(C#N)c(=O)[nH]2)cc1 | -2.83% (inactive)
60 | C#CCOCCOCCOCCNc1nc(N2CCN(C(=O)[C@H](C(C)C)n3cc(CCO)nn3)CC2)nc(N2CCN(C(=O)[C@H]([C@@H](C)CC)n3cc(CCCN=C(N)N)nn3)CC2)n1 | 1.78% (inactive)
61 | O=C(CCC(=O)Nc1ccccc1)N/N=C/c1ccccc1F | 0.57% (inactive)
62 | CC(C)N(C(=O)CSc1nnc(NC2CC2)s1)c1ccccc1 | -1.56% (inactive)
63 | O=C(NN=Cc1ccccc1)c1ccccc1 | 3.44% (inactive)
64 | COc1ccc2[nH]c(C(=O)Nc3ccccc3Cl)cc2c1 | 1.25% (inactive)
65 | Cc1onc(-c2ccccc2Cl)c1C(=O)OCC(=O)c1ccccc1 | -1.07% (inactive)
66 | CCCCn1c(N)c(N(CC(C)C)C(=O)CN(C)S(=O)(=O)c2ccc(F)cc2)c(=O)[nH]c1=O | -1.73% (inactive)
67 | COc1cc(NC(=O)c2ccc3c(c2)OCO3)ccc1NC(=O)c1cccs1 | 26.8% (active)
68 | CC(=O)N1CCN(C(=O)c2cc(-c3ccc(C)o3)nc3ccccc23)CC1 | 40% (active)
69 | Cc1ccc(C(=O)NNC(=O)c2ccncc2)cc1S(=O)(=O)N1CCCCC1 | -0.93% (inactive)

Row | SMILES | Tm shift relative to glycine control
70 | Fc1cc(F)c2nc(Nc3nc4c(F)cccc4s3)sc2c1 | 17.3% (active)
71 | O=C(Cn1nnc(-c2ccccc2)n1)N/N=C/c1ccc(-c2ccc(Cl)cc2)o1 | 384% (active)
72 | O=C(CN1CCN(C(=S)NC2CCCC2)CC1)Nc1ccc(Oc2ccccc2)cc1 | -2.87% (inactive)
73 | CSC(=S)N/N=C/c1c[nH]c2ccccc12 | 30.1% (active)
74 | Cc1c(NC(=S)NC(=O)CCc2ccccc2)c(=O)n(-c2ccccc2)n1C | -3.07% (inactive)
75 | COc1ccc(NC(=S)N2CCc3cc(OC)c(OC)cc3C2)cc1 | -0.36% (inactive)
76 | COc1ccc(/C=C/CN2CCCC(C(=O)c3cc(F)ccc3F)C2)cc1 (stereo not given) | -1.5% (inactive)
77 | COc1ccccc1NC(=O)Nc1nnc(Cc2ccc(F)cc2)s1 | -6.85% (inactive)
78 | Cc1cn(C)c(=O)n(C)c1=O | -0.48% (inactive)
79 | CN(CC(=O)Nc1cccc(F)c1)C(=O)CC1CCCC1 | 2.89% (inactive)
80 | COc1ccc([N+](=O)[O-])cc1N(CC(O)CN(CC(C)C)CC(C)C)S(=O)(=O)c1ccc(C)cc1 (stereo not given) | -2.17% (inactive)
81 | Cc1cc(C)c(C)c(S(=O)(=O)N2CCN(C(=O)c3ccc4c(=O)n5c(nc4c3)CCC5)CC2)c1C | -1.83% (inactive)
82 | O=C(NC(Nc1nc2ccc([N+](=O)[O-])cc2s1)(C(F)(F)F)C(F)(F)F)c1ccccc1 | 6.26% (inactive)
83 | CC(=O)c1ccc(N2CCN(S(=O)(=O)c3ccc4c(c3)CC(=O)N4C)CC2)cc1 | 4.97% (inactive)
84 | C#CCOCCOCCOCCNc1nc(N2CCN(C(=O)Cn3cc(CCCCN)nn3)CC2)nc(N2CCN(C(=O)[C@H](CCCCN)n3cc(CCC(=O)O)nn3)CC2)n1 | 1.78% (inactive)
85 | CCCn1c(N)c(N(CCOC)C(=O)C2CCCC2)c(=O)[nH]c1=O | 0.34% (inactive)
86 | COC(=O)C1=C(C)N(Cc2ccccc2)C(=NCCCOC(C)C)N[C@H]1c1ccccc1 | -2.6% (inactive)
87 | Cc1c(C(=O)Nc2cccc(S(=O)(=O)N3CCOCC3)c2)oc2ccccc12 | -5.92% (inactive)
88 | O=C1c2ccccc2C(=O)C1C(=O)C1CC1 | 1.97% (inactive)
89 | CN(Cc1ccccc1)C(=O)CCNC(=O)Cn1cnc2ccccc2c1=O | 1.47% (inactive)
90 | CCCCN1C(N)=NC[C@@H]1CC1CCCCC1 | -3.87% (inactive)
